TRPV1 PAM: enhances activation of the human vanilloid receptor TRPV1; Q8NER1; TRPV1-expressing cells, Fluo-8 calcium influx, capsaicin EC20 potentiation; 320,000 compounds, 0.02% hits; potentiation, % at 8.33 µM; AID 540277; in the data active = potentiation above about 80%; inconclusive = between about 30% and that limit; note: 0% is about no effect
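TRPV1-expressing cells were cultured overnight at 35.5C and loaded with Fluo-8 calcium dye for 40 to 90 min at room temperature. After a 10 s baseline, compound was added and calcium influx was read kinetically for 3 min (ex 480/em 520 nm).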
uPA surface inh: blocks generation of uPA at the cell surface. Potency, µM (series often up to 38.3 µM), inactives show at the top dose activity change, negative = inhibition, most hits filed as inhibitors. cell surface uPA generation assay, qHTS. 330,000 compounds, 0.31% hits; active = well fitted inhibition curve with a large enough effect; inconclusive = small, poorly fitted or top-dose-only effect; inactive = no such curve, though single readings can be large or run the other way; tested in mouse RAW 264.7 cells; note: potency is the fitted concentration of half-maximal effect; % is set by controls: 0 for no effect and ±100 for the full control effect; nearly all actives have a fitted effect of over 55% in size
TRPV1 ag: agonists of human vanilloid receptor 1 (TRPV1) | Q8NER1 | TRPV1-expressing cells, Fluo-8 calcium influx, agonist mode | activation, % at 8.33 µM | 320,000 compounds, 0.19% hits; in the data active = activation above about 80%; inconclusive = between about 30% and that limit; note: 0% is about no effect
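Fluo-8 calcium influx in TRPV1-expressing cells, kinetic read (ex 480/em 520 nm). Compound added and read 3 min for agonist activity, followed by capsaicin at EC20 final and 2 min further read for enhancement.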
VP16 counter: counter-screen for ROR gamma inhibitors: Gal4-VP16 reporter | Drosophila S2 Gal4-VP16 UAS-luciferase, luminescence, 20 h | Potency, µM (top dose mostly 53.6 µM), for inactives: top-dose activity, negative = inhibition, usual class: inhibitors | 310,000 compounds, 3.5% hits | AID 2546;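 note: Gal4-VP16 expression switched on by copper sulfate through the metallothionein promoter; potency is the fitted concentration of half-maximal effect; % is set by controls: 0 for no effect and ±100 for the full control effect; nearly all actives have a fitted effect of over 50% in size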
RORgamma inh: blocks mouse ROR gamma transcriptional activity; P51450; Drosophila S2 Gal4-RORgamma UAS-luciferase reporter, 20 h; Potency, µM (highest dose often 53.6 µM), for the others: at the highest dose activity change, negative = inhibition, actives largely listed as inhibitors; 310,000 compounds, 5.4% hits; AID 2551; note: potency is the fitted concentration of half-maximal effect; % is set by controls: 0 for no effect and ±100 for the full control effect; nearly all actives have a fitted effect of over 60% in size
Target sequence (P51450 whole entry, looked up, the tested form may be a part): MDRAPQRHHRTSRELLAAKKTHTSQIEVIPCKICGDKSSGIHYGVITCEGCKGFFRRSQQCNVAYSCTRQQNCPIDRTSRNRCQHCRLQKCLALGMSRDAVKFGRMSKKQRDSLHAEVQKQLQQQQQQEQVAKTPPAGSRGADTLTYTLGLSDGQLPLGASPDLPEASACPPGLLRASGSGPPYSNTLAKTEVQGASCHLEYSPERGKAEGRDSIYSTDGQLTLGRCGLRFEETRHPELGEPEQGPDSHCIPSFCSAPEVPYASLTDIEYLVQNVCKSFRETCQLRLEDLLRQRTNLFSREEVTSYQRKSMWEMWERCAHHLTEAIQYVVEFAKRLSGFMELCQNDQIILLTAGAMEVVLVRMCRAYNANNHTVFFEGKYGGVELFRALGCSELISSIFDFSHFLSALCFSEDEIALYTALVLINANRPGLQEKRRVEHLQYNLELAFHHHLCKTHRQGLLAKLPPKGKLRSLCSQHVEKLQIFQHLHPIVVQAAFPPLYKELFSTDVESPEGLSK
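Using a luciferase readout, inhibitors were identified by reduced reporter activity in Drosophila cells coexpressing a copper-inducible Gal4–ROR gamma fusion and UAS-driven Photinus luciferase, incubated 20 hr after 700 uM copper sulfate.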
The depositor's hits bear a star; ? = inconclusive; / = no result given; [ ] = remark or other dose. The list is not random: actives were taken first. Their share in the collection is about 5.8%. Unless noted, calls come from the whole dose curve; as a rule, active = well fitted curve in the direction sought with a large enough effect; inconclusive = small, poorly fitted or top-dose-only effect, or another doubt; inactive = no such curve, though single readings can be large; an effect the other way counts as inactive or inconclusive.

SMILES | TRPV1 PAM | uPA surface inh | TRPV1 ag | VP16 counter | RORgamma inh
Cc1ccc(C(=O)Nc2nnc(SCC(=O)N3CCCc4ccccc43)s2)cc1 | 4 | -10% | -6 | 1.3µM* | 0.5µM*
COc1cccc(Oc2cn[nH]c2-c2ccc(OC)cc2O)c1 | 6 | -5% | -1 | 13µM* | 7.1µM*
CC1=NN(C(N)=S)C(=O)C1N=Nc1cccc(C(=O)O)c1 (stereo unspecified) | -1 | -3% | 2 | ? | 11µM*
CC1CCC(NC(=O)CN2C(=O)NC3(CCCCC3C)C2=O)CC1 (stereo unspecified) | 4 | ? | 1 | / | /
COc1ccc(NC(=S)Nc2cccc(Cl)c2Cl)cc1OC | 0 | 1% | 1 | 1% | -37%
CCN1C(=O)[C@@H]2[C@H](C1=O)[C@@H]1C(=O)Nc3ccccc3C(=O)N1[C@@H]2c1ccc(Br)cc1 | 106* | 21% | -2 | / | /
O=c1c2c(nc3n1CCCCC3)sc1c(O)c(Br)ccc12 | ? | / | -2 | 4.5µM* | 8.9µM*
COc1ccc(-c2cnnc(N/N=C/c3ccc(O)c(O)c3)n2)cc1 | -1 | -9% | 18 | 8.9µM* | ?
COc1cccc(C(=O)Oc2ccc(/C=N/Nc3ccc(C(=O)O)cc3)cc2OC)c1 | -3 | -1% | 4 | 2.2µM* | -11%[1.91 µM]
Oc1ccccc1/C=N/NC(=S)NC1CC2C=CC1C2 (stereo unspecified) | 2 | 2% | 20 | 5µM* | 3.2µM*
COc1ccc(C(=O)NCc2nnc(SCC(=O)Nc3nc4ccc(C)cc4s3)o2)cc1OC | 11 | -1% | 2 | 7.9µM* | 7.9µM*
CCOc1ccc(S(=O)(=O)Nc2ccc(O)c(Sc3ncn[nH]3)c2)cc1 | 2 | -4% | -1 | 3.5µM* | ?
Brc1cccc(-c2cnc3n2CCCCC3)c1 | 20 | -13% | -13 | 10µM* | 0.4µM*
Cc1csc(/C(=N\O)c2csc(C)n2)n1 | -12 | -6% | 3 | 4.5µM* | 2.8µM*
CCC(C)(C)n1nnnc1C(c1ccc2ncccc2c1)N1CCN2CCCC2C1 (stereo unspecified) | -4 | -7% | 1 | 15% | 15%
Cc1cccc(NC(=S)NCc2ccc3c(c2)OCO3)c1 | -11 | -3% | 18 | 16µM* | 11µM*
CCN1CCN(C(c2cccs2)C(C)NC(=S)Nc2cccc(C)c2C)CC1 (stereo unspecified) | 2 | -2% | 0 | -3% | 11µM*
C/C(=N\Nc1nc(C)cc(-c2ccccc2)n1)c1ccccc1 | -10 | -5% | 17 | 5µM* | 3.5µM*
S=C(c1cn(Cc2ccccc2)c2ccccc12)N1CCOCC1 | -6 | 0% | 14 | -15% | 11µM*
COCCCn1c(=S)[nH]c2c(sc3ccccc32)c1=O | -11 | -3% | 11 | ? | 1.3µM*
Cn1c(=O)[nH]c(=O)c2c1nc(N1CCNCC1)n2Cc1ccccc1 | 5 | 4% | 3 | -12% | -5%
CCOC(=O)c1c(NC(=O)C2c3ccccc3Oc3ccccc32)sc(C(=O)N(CC)CC)c1C | 18 | -10% | 1 | -29% | -7%
Cc1cc(=O)[nH]c(N/N=C/c2cc(C)n(CC(F)(F)F)c2C)n1 | -1 | 0.25µM* | -2 | 1% | 6%
COc1ccccc1NC1=C(NC(C)=O)C(=O)c2ccccc2C1=O | 3 | 13µM* | -3 | ? | ?
COc1cccc2c1C(=O)c1c(O)c3c(c(O)c1C2=O)CC(O)(C(C)=O)CC3OC1CC(N(C)C)C(O)C(C)O1 (stereo unspecified) | / | -13% | / | / | /
SMILES | TRPV1 PAM | uPA surface inh | TRPV1 ag | VP16 counter | RORgamma inh
N#Cc1ccc(OCC(=O)N/N=C2/CC(c3ccccc3)Oc3ccccc32)cc1 (stereo unspecified) | -8 | 6% | -1 | 11µM* | 11µM*
CN(C)C(=S)NC(=O)C12CC3CC(C)(CC(C)(C3)C1)C2 | -6 | 1% | 4 | 22µM* | 5µM*
FC(F)(F)c1nc(N2CCCC2)ncc1-c1nnnn1-c1ccccc1 | -8 | -5% | -1 | ? | 44%
Cc1ccc(NC(=O)CCC(=O)NNC(=S)Nc2ccccc2)c(C)c1 | -12 | -1% | 20 | 3% | 15%
CCc1ccc(C2CC(=O)N(c3cccc(F)c3)C3=C2C(=O)OC3)cc1 (stereo unspecified) | -4 | -3% | 8 | -13% | 20%
COc1cc2cc(C(=O)N/N=C/c3ccccc3Cl)[nH]c2cc1OC | 9 | -3% | 2 | -7% | 0%
Cc1ccc(NS(=O)(=O)N2CCCCC2)cc1 | / | 1% | / | / | /
Cc1ccccc1OCCn1cc(C(=S)N2CCN(C)CC2)c2ccccc21 | -7 | ? | 14 | -15% | 13µM*
COc1ccc(C2=NN(C(C#N)c3ccc(OC)c(OC)c3)C(c3ccccc3)C2)cc1 (stereo unspecified) | -19 | -8% | ? | ? | ?
CCOC(=O)c1c(NC(=S)Nc2ccc(Cl)cc2)sc(C)c1C | 5 | 4% | 0 | -13% | -16%
COc1ccc(NC(=O)CCCS(=O)(=O)c2nc(-c3ccc(OC)c(OC)c3)cc(C(F)(F)F)n2)cc1OC | 0 | / | 12 | / | /
Cc1oc(-c2cccc3ccccc23)nc1CN1CCC[C@H]1CO | 4 | 10% | 5 | ? | 7.1µM*
Cc1coc2cc3oc(=O)c(CCC(=O)NCCCn4ccnc4)c(C)c3cc12 | 6 | -8% | 2 | -5% | -11%
C/C(=N\Nc1nc2ccccc2[nH]1)c1ccc(N2CCOCC2)cc1 | 3 | -18% | -3 | ? | 3.2µM*
CC(C)C[C@@H](CC(=O)N[C@@H](CCCN)CC(=O)N[C@@H]1CCCC[C@H]1C(=O)N[C@H](CC(=O)N[C@@H](CCC(=O)O)CC(=O)O)Cc1ccccc1)NC(=O)[C@@H]1CNCC[C@H]1N | / | / | / | 9% | -3%
CCCCN1C(=O)C(=O)N(CC(=O)Nc2cc(S(=O)(=O)N(C)C)ccc2C)C1=O | -17 | 2% | 0 | / | /
CC(C)(C)[C@H]1COC(=O)CC/C=C\C[C@@H](CC(=O)N(CCO)Cc2ccccc2)C(=O)N1 | / | 1% | / | / | /
Cc1ncc(CO)c(/C=N/NC(=O)c2cc(Br)ccc2O)c1O | 7 | -7% | -10 | -8% | -42%
COc1cc(OC)c2c(c1)OC(=O)CC2c1ccccc1OC (stereo unspecified) | / | / | / | -5% | -6%
COc1cccc(-n2nnnc2SCC(=O)N2CCCc3ccccc32)c1 | 8 | -2% | 6 | ? | 20µM*
C/C(=N\Nc1cc(N2CCOCC2)nc(C)n1)c1ccc(F)cc1 | ? | 6% | -1 | 3% | -12%
S=c1[nH]nc(-c2cccs2)n1Cc1ccccc1 | -21 | 3% | 1 | ? | 2.8µM*
CCNC(=S)Nc1ccc(Cc2ccncc2)cc1 | 19 | 2% | -7 | -19% | 0%
CC1(C)CC(=O)C2=C(C1)NC(Nc1nc3ccccc3o1)=NC21CCCC1 | 6 | / | -7 | -8% | -15%
CN(C1CCCCC1)S(=O)(=O)c1cccc2nsnc12 | 11 | -5% | 7 | 19% | -16%
O=C(N/N=C\c1ccccn1)c1cccc(C(=O)N/N=C\c2ccccn2)n1 | / | 0% | / | / | /
COc1cc(OC)cc(-c2nc3ccccc3c(=O)n2OC(=O)c2ccccc2C)c1 | -11 | 3% | 11 | ? | 13µM*
COc1ccc2cc(C(=O)NCc3ccco3)c(=Nc3ccc(C(=O)O)cc3)oc2c1 | 22 | -13% | -12 | 2.8µM* | 1.1µM*
O=[N+]([O-])c1ccc(O)c(-c2nn[nH]n2)c1 | -4 | 4% | -1 | -24% | 10µM*
